Assay results reported in the supplement of paper PMC10338343.
± gives the standard deviation.

test system: MILI (PIWIL2) piRISC loaded with piRNA #1 (26 nt); test: pre-steady-state target cleavage rate (min^-1); guide: piRNA #1 5'p-UGAGGUAGUAGGUUGUAUAGUAUCCA; MIWI and MILI are mouse PIWI proteins and EfPiwi is from a freshwater sponge; tags in brackets are library labels; higher = faster piRNA-guided slicing of the target; settings: auxiliary factor: 500 nM mouse GTSF1
In short: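 Cleave-'n-Seq used a transcribed, DNA-blocked target RNA library at 0.1 nM and active affinity-purified piRISC with one synthetic guide at 1 nM, with or without 500 nM GTSF1 partner protein, in HEPES–potassium acetate buffer at 33 °C for 0–8 or 0–960 min. Uncleaved targets were sequenced and normalised to depth and to weakly complementary targets, and three trials were pooled with k3 capped at 0.0001 min^-1. The pre-steady-state cleavage rate was estimated by a burst-and-steady-state fit.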

Sequence | pre-steady-state target cleavage rate
GGAGACCUUACUUUACUACCUACUACCUCA | 0.0948 ± 0.01
GGAGACCAUACUAAUCAACCUACUACCUCA | 0.17 ± 0.019
GGAGACCUAAGUAUACAACCUACUACCACA | 0.0885 ± 0.012
GGAGACCUAUGAUAACAACUUACUACCUCA | 0.00545 ± 0.0023
GGAGACCUAACUAUGACAACCUACUACCUCA | 0.0415 ± 0.0097
GGAGACCUAUGAUUACAACCUACUACCUUCA | 0.00664 ± 0.0022
GGAGACCAUACUAUAGAACGUACUACCUCA | 0.00933 ± 0.0017
GGAGACCUAUGUAUACAUCCUACUAGCUCA | 0.0312 ± 0.0078
GGAGACCUAUGUAUACAACCUACGUACCUCA | 0.0295 ± 0.0083
GGAGACCUUACUAUUGUACCUACUACCUCA | 0.0232 ± 0.0049
GGAGACCUAACUAUACAACCGUACUACCUCA | 0.00506 ± 0.005
GGAGACCUAUGUAUACAACCUACUAACCUCA | 0.0935 ± 0.013
GGAGACCAUACUUUACAACCUACUACGUCA | 0.0972 ± 0.016
GGAGACCUAUGUAUACAAGCUACUACGUCA | 0.0451 ± 0.009
GGAGACCUAUGAUAUGUACCUUCAACCUCA | < 0.0001
GGAGACCUAUCUAUACAACCAAGUACCUCA | 0.00317 ± 0.0031
GGAGUGGAUACUAAACAACCUACUUCCUCA | 0.00431 ± 0.0024
GGAGACCUAACUAUACAUCCUACUACCUGA | 0.116 ± 0.039
GGAGACCUAACUAAUCAACCUACUACCUCA | 0.0719 ± 0.016
GGAGACCUAUGAUAUCAACCUACCUACCUCA | 0.00604 ± 0.0032

Sequence | pre-steady-state target cleavage rate
GGAGUGGAUUCUAUACAACCUACUACGUCA | 0.0598 ± 0.0076
GGAGACCUAUGAUAACAAGCCUACUACCUCA | < 0.0001
GGAGACCUAUCUAUACUUGCUACUACCUCA | 0.0151 ± 0.0031
GGAGACCAUACAAUACAACGUACUACCUCA | 0.0186 ± 0.0044
GGAGACCUAACUAAACAACCUACUUCCUCA | 0.0346 ± 0.013
GGAGACCUAUGAAUACAAGCUACUAGCUCA | 0.00622 ± 0.0027
GGAGACCUAUGUAAACAACCUAGUACCUCA | 0.00454 ± 0.0024
GGAGAGGAUUCUAUACAACCUACUUCCUCA | 0.00504 ± 0.0027
GGAGACCUUAGUAUUCAACCUACUACCUCA | 0.089 ± 0.011
GGAGUGGAUACUUAUCAACCUACUACCUCA | 0.149 ± 0.011
GGAGACCUAACUAUACAAGCUACUUCCUCA | 0.144 ± 0.024
GGAGACCUUACUAUAGAAGCUACUACCUCA | 0.134 ± 0.015
GGAGACCUAUCAAUACAACCUACUACGUCA | 0.0134 ± 0.0044
GGAGACCUAAGUAUACAACCUACAACCUCA | 0.0483 ± 0.0084
GGAGACCUAUGUAUACAAGCUACUUCCUCA | 0.101 ± 0.013
GGAGACGAUACUAUAAACCUACUACCUCA | 0.0257 ± 0.0077
GGAGACCAUACUAUACAACGAUCUACCUCA | < 0.0001
GGAGACCUUACAAUACAACCUACUAGCUCA | 0.103 ± 0.013
GGAGACCUAUCUUUACAACCUACAACCUCA | 0.0745 ± 0.01
GGAGACCUAUGUAUACAACCUAGCUACCUCA | 0.00713 ± 0.0027
